Calls of active or inactive are those of the source. Rule for the calls: active = hit-call score of the fitted dose curve at least 0.9, where 1 is the maximum; inactive = score below 0.9.
Assay: APR_HepG2_MicrotubuleCSK_72hr: Apredica 72-hour HepG2 Assay for Microtubule CSK Stabilty (AID 2282919)
Conditions: HepG2 microtubule cytoskeleton, high-content imaging, actives raise or lower the signal
Description: APR_HepG2_72hr is a cell-based, multiplexed-readout assay that uses HepG2, a human liver cell line, with measurements taken at 72 hours after chemical dosing in a 384-well plate.APR_HepG2_MicrotubuleCSK_72hr is one of 10 assay component(s) measured or calculated from the APR_HepG2_72hr assay. It is designed to make measurements of protein conformation, a form of conformation reporter, as detected with fluorescence intensity signals by HCS Fluorescent Imaging technology.Data from the assay component APR_HepG2_MicrotubuleCSK_72hr was analyzed into 1 assay endpoint. This assay endpoint, APR_HepG2_MicrotubuleCSK_72hr, was analyzed with bidirectional fitting relative to DMSO as the negative control and baseline of activity. Using a type of conformation reporter, measures of protein for gain or loss-of-signal activity can be used to understand the signaling at the cellular-level. Furthermore, this assay endpoint can be referred to as a primary readout, because this assay has produced multiple assay endpoints where this one serves a signaling function. To generalize the intended target to other relatable targets, this assay endpoint is annotated to the cell morphology intended target family, where the subfamily is cell conformation.
Cells were treated with dimethyl sulfoxide (DMSO) as a solvent control at a final concentration of 0.5% v/v or with compounds in DMSO with a resulting final DMSO concentration of 0.5% v/v. Compound treatment was done at concentrations of 0.39, 0.78, 1.56, 3.12, 6.24, 12.5, 25, 50, 100, and 200 uM in duplicate on each plate. Cells were treated with compounds for 1, 24, or 72 hr. Carbonyl […] m-chloro-phenylhydrazone (CCCP) and taxol were used as positive controls for mitochondrial function and cytoskeletal stability, respectively; DMSO served as the negative control for this experiment. Cells were fixed by the direct addition of 50 uL formaldehyde in Hank's Balanced Salt Solution (HBSS) to a final concentration of 3.7%. After incubation in the fixation medium for 30 min at room temperature (293-298 K), cells were rinsed twice with HBSS and treated with cell permeabilization buffer (16 uL of 0.5% Triton X-100) for 10 min at room temperature (293-298 K) before labeling. For mitochondrial membrane potential and mitochondrial measurements, pre-fixed cells were incubated with 50 uL of MitoTracker Red CMXRos (Invitrogen) at a concentration of 250 nM for 30 min before fixation. In the remaining cases, post-fixed cells were labeled by incubation with a multiplexed mixture of primary antibodies in HBSS for 60 min at room temperature (293-298 K) to detect immunoreactivity of c-Jun (1:500), phospho-histone H3 (1:100), phospho-histone H2A.x (1:200), p53 (1:400), alpha-tubulin (1:200) and Hoechst 33342 (2 ug/mL). Cells were labeled for multiplexed imaging on two separate plates: a) Hoechst 33342, MitoTracker Red, phospho-histone H3, and alpha-tubulin, and b) Hoechst 33342, phospho-histone H2A.x, and c-Jun. A final rinse with HBSS (50 uL) was performed before analysis. The primary and secondary antibodies for the proteins were phospho-histone H3 (rabbit anti-phospho-histone H3 and FITC-donkey anti-rabbit IgG), phospho-histone H2A.x (mouse anti-phospho-histone H2A.x and FITC-donkey anti-mouse IgG), c-Jun (rabbit anti-phospho-c-Jun and Cy3-donkey anti-rabbit IgG), p53 (sheep anti-p53 and Cy5-donkey anti-sheep IgG), alpha-tubulin (mouse anti-alpha-tubulin and Cy5-donkey anti-mouse IgG). These antibodies are available as the CellCiphr HepG2 assay kit (Millipore).Digital images of each well were captured using a Cellomics ArrayScan VTI (Thermo Scientific Cellomics) (0.8 NA objective, 0.63x optical coupler, and XF-93 filter set) at 20x magnification. The images were acquired using the autofocus feature of the ArrayScan instrument, which entails the following steps. First, the camera focuses on channel 1 (Hoechst 33342), where nuclei are identified. Second, a Z offset of 1 um is used for capturing mitochondria (MitoTracker Red). […]
In the case of `c1nc[nH]n1`, the outcome is reported as “inactive”.
With `Nc1ccc2ccccc2c1` the outcome was “inactive”.
For `O=[N+]([O-])c1ccc(Cl)c(Cl)c1`, the outcome was “inactive”.
In the case of `CSC(C)(C)C=NO`, the outcome is reported as “inactive”.
With `O=[N+]([O-])c1ccccc1` the outcome was “inactive”.
In the case of `O=C(O)C(Cl)Cl`, the outcome is reported as “inactive”.
In the case of `CCN(CC)c1ccccc1`, the outcome is reported as “inactive”.
With `Cc1cccc(N)c1` the outcome was “inactive”.
In the case of `Cc1ccc([N+](=O)[O-])cc1C`, the outcome is reported as “inactive”.
For `ClC(Cl)c1ccccc1`, the outcome was “inactive”.
In the case of `CCOP(=S)(Oc1ccc([N+](=O)[O-])cc1)c1ccccc1` (centres undefined), the outcome is reported as “inactive”.
For `Nc1ccc(Cl)cc1`, the outcome was “inactive”.
With `CCNc1nc(Cl)nc(NC(C)(C)C)n1` the outcome was “inactive”.
In the case of `ClC(Cl)(Cl)c1ccccc1`, the outcome is reported as “inactive”.
For `CC(Cl)(Cl)C(=O)O`, the outcome was “inactive”.
For `CC(Cc1ccc(OCC(=O)O)cc1)NCC(O)c1csc(C(F)(F)F)n1` (centres undefined), the outcome was “inactive”.
With `Cc1ccc(N)cc1N` the outcome was “inactive”.
For `Nc1cc2c3c(c1)C(c1ccccc1)=N[C@@H](NC(=O)c1cccnc1)C(=O)N3CC2`, the outcome was “inactive”.
For `[N-]=[N+]=[N-]`, the outcome was “inactive”.
In the case of `O=P1(N(CCCl)CCCl)NCCCO1` (centres undefined), the outcome is reported as “inactive”.
In the case of `c1ccc(OP(Oc2ccccc2)Oc2ccccc2)cc1`, the outcome is reported as “inactive”.
With `OCC1CO1` (centres undefined) the outcome was “inactive”.
In the case of `CCOP(=S)(OCC)SCSCC`, the outcome is reported as “inactive”.
With `CCOc1ccc(C(C)(C)COCc2cccc(Oc3ccccc3)c2)cc1` the outcome was “inactive”.
With `CN(C)C(=O)Cl` the outcome was “inactive”.
With `CCCCN(CCCC)SN(C)C(=O)Oc1cccc2c1OC(C)(C)C2` the AC50 was 97.1 µM (active).
In the case of `CCOC(=O)c1ccccc1C(=O)OCC`, the outcome is reported as “inactive”.
With `CCCCc1ccccc1` the outcome was “inactive”.
With `CCC1(c2ccccc2)C(=O)N=C(O)NC1=O` (centres undefined) the outcome was “inactive”.
In the case of `CCCCCCCc1ccc(O)cc1`, the outcome is reported as “inactive”.
With `CCOS(=O)(=O)OCC` the outcome was “inactive”.
For `CC(C)(C)OOC(C)(C)C`, the outcome was “inactive”.
With `CCCCN(CCCC)N=O` the outcome was “inactive”.
With `CCCN(CCC)c1c([N+](=O)[O-])cc(C(C)C)cc1[N+](=O)[O-]` the AC50 was 41.2 µM (active).
In the case of `COCCOCCO`, the outcome is reported as “inactive”.
For `CCC(C)(C)c1ccc(O)cc1`, the outcome was “inactive”.
In the case of `c1ccc2c(c1)Nc1ccccc1S2`, the outcome is reported as “inactive”.
For `ClC1=C(Cl)C2(Cl)C3C(Cl)C(Cl)CC3C1(Cl)C2(Cl)Cl` (centres undefined), the AC50 was 98.6 µM (active).
In the case of `O=P(Oc1ccccc1)(Oc1ccccc1)Oc1ccccc1`, the AC50 is reported as 79.4 µM (active).
